Results: PubChem BioAssay
Measured potencies and affinities stand elsewhere. Active and inactive are the calls of the source. No cut-off is given here; in the data, nearly all actives have IC50 up to about 0.98 µM.

biological target: Calcium-dependent protein kinase 1 (Plasmodium falciparum (isolate 3D7)) (UniProt P62344); assay: PfCDPK1 kinase inhibitors, biochemical, TCAMS library (AID 1159585); conditions: recombinant PfCDPK1, Kinase-Glo ATP depletion luminescence;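 note: inhibitors leave more ATP so luminescence rises with inhibition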
Sequence (P62344 whole entry, looked up): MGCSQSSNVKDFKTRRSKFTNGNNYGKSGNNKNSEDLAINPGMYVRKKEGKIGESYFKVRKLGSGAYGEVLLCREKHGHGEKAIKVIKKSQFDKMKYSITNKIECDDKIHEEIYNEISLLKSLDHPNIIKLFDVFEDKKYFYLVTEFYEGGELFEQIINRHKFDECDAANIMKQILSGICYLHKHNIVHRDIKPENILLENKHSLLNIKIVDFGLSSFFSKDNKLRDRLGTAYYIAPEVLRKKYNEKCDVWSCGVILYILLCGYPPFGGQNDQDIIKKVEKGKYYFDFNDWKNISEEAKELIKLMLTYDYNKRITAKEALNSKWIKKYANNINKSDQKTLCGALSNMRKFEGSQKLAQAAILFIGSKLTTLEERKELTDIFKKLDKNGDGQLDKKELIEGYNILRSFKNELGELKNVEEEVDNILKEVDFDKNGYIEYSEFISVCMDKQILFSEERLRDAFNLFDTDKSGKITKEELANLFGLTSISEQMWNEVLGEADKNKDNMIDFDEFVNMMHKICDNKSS

outcome, inactive:
O=C(/C=C/c1ccc(Cl)c(Cl)c1)N1CCC(CCCN2CCC(c3c[nH]c4ccc(O)cc34)CC2)CC1
C=CCOC(=O)N1CCC(CNCc2cccc(-c3ccc(-c4nc5c(C)cccc5[nH]4)cc3)c2)C1 (centres undefined)
CO/C(=C\C=C\c1cc2cc(Cl)c(Cl)cc2[nH]1)C(=O)NC1C[C@H]2CCC[C@@H](C1)N2C (some centres undefined)
Nc1ncc(-c2ccccc2)cc1-c1nc2cc(Cl)c(F)cc2[nH]1
Cc1cccc2[nH]c(-c3ccc(-c4ccc(CN5CC(C)OC(C)C5)cc4)cc3)nc12 (centres undefined)
CCCCCc1cnc2nc(N)nc(N)c2c1
Nc1cccc(CNCc2cccc(-c3ccc(-c4nc5ccccc5[nH]4)cc3)c2)c1
CCCC(CCC)n1ccc2c3c(N)nc(N)nc3ccc21
COc1cccc(OC)c1C(=O)N1CCC2(CC1)C(=O)N(CC(=O)NC1CCCCC1)CN2c1ccccc1
Cc1cc(N[C@@H](Cc2ccccc2)C(=O)NCc2cccs2)nc(NCCc2ccccn2)n1
OCC1CCN(Cc2ccc(-c3ccc(-c4nc5ccccc5[nH]4)cc3)cc2)CC1
COc1cc(C(=O)N2COCC(CCCN3CCC(N4CCCC4)CC3)(c3ccc(Cl)c(Cl)c3)C2)cc(OC)c1OC (centres undefined)
COc1ccc2c(CCNc3nc(SC)ncc3C(=O)NCCc3ccc(F)cc3)c[nH]c2c1
CCn1c(C2CCN(CCC3CCN(C(=O)/C=C/c4ccc(Cl)c(Cl)c4)CC3)CC2)nc2ccccc21
CCN(CC)CCN(Cc1ccc(-c2ccc(C(F)(F)F)cc2)cc1)C(=O)Cn1c(/C=C/c2ccco2)nc(=O)c2ccccc21
CC(=O)Nc1ccc(CN2CCCN(c3cc(NC(=O)c4cccc(C)c4)ccn3)CC2)cc1
O=C(NC1CC1)c1ccc(N2CCCC(COc3ccc4c(c3)CCCC4)C2)nc1 (centres undefined)
CC(C)(C)c1ccccc1OCCCON1C(N)=NC(N)=NC1(C)C
O=C(Nc1ccccc1)Nc1cccc(-c2cccc(-c3nc4ccc(F)cc4[nH]3)c2)c1
CC(C)c1ccc(NC(=O)c2ccc(C(=O)NC3CCN(Cc4ccsc4)C3)cc2)cc1 (centres undefined)
O=C(Nc1ccc(C(F)(F)F)cc1)NC1CCN(c2ccnc3ccccc23)C1 (centres undefined)
C=CCOc1ccc(CNC2CCN(Cc3ccccc3)CC2)cc1Br
COc1cccc(CN2CCCN(Cc3cccc(NC(=O)c4ccc(Cl)c(Cl)c4)c3)CC2)c1
Cc1cc2ccc(/C=C/C(=O)NC3CCC(CCN4CCc5ccc(C#N)cc5CC4)CC3)cc2[nH]1 (centres undefined)
CCC1N=C(N)N=C(N)N1OCCCOc1c(Cl)cc(Cl)cc1Cl (centres undefined)
NC(N)=NN=Cc1ccc2c(c1)Cc1ccccc1-2
Cc1ccc(S(=O)(=O)N(CCCNCc2cccc(O)c2)c2ccccc2)cc1
COc1cc(F)c2ncc(C#N)c(CCN3CCC(NCc4ccc5c(c4)OCCO5)CC3)c2c1
Nc1nc(N)c2c(Cl)c(N(Cc3ccccc3)Cc3ccccc3)ccc2n1
CCCN(CC1CC1)c1nc(C)nc2c(-c3ccccc3)cc(C)cc12
COc1ccc(-c2nc3c(N)nc(N)nc3nc2C(C)C)cc1
O=C(/C=C/c1ccc(C(F)(F)F)cc1)NCCCCCN1CCN(C(=O)Nc2ccc(Cl)cc2)CC1
Oc1ccc(Nc2nc(N3CCCC3)c3ccccc3n2)cc1
CCc1sc(CN(CCCNc2cc(=O)c3ccccc3[nH]2)Cc2sc(CC)c(Br)c2-c2ccsc2)c(-c2ccsc2)c1Br
COc1ccc(C(=O)N[C@@H](CC(C)C)C(=O)NC2CC[C@@H](C)N(C(=O)Nc3ccc(Cl)cc3)CC2=O)cc1OCCN1CCOCC1 (some centres undefined)
C[C@@H]1CN(c2ccnc3ccc(Sc4ccc(Oc5ccccc5)cc4)cc23)C[C@H](C)N1
O=C(Nc1ccc2c(c1)CCNCC2)Nc1ccc2ccccc2c1
O=C1CC(C(=O)Nc2cccc(-c3cccc(-c4nc5ccccc5[nH]4)c3)c2)c2ccccc2N1 (centres undefined)
CC(=O)c1cccc2[nH]c(C(=O)NC3CCC(CCN4CCc5ccc(C#N)cc5C4)CC3)cc12 (centres undefined)
